This passage reports sensor-assay potency score (higher = more potent) results from the OligoGym collection.
Further: reference of the scale not given here.

The first experiment deals with HHATL. The experiment in a line: pooled miR-30 sensor sort-seq; sequence = guide strand. Conditions: shRNA.
In turn, TACACAGCATACATCCAGGAGC returned a sensor-assay potency score (higher = more potent) of -1.03.

For the sequence TAGCAAACAGCACATGTCCGGA, the sensor-assay potency score (higher = more potent) was -0.627.

In turn, TTAGCAAACAGCACATGTCCGG came in with a sensor-assay potency score (higher = more potent) of -0.577.

With TTTGGGGCAACCATCGTGCAGA, the sensor-assay potency score (higher = more potent) was -0.825.

For TTGGCGAACTTGAGGTCGCTGG, the sensor-assay potency score (higher = more potent) was -0.951.

Regarding TACACATATTTGCAAAGCCAGT, the sensor-assay potency score (higher = more potent) is -1.98.

As for TCAGCCACATCCATCTTCCGGC, the sensor-assay potency score (higher = more potent) is -0.0987.

TAGAGTGCGGTGATGCACTTGG gave a sensor-assay potency score (higher = more potent) of 0.641.

As for TAGAAGTTGTACTTGAGCAGGT, the sensor-assay potency score (higher = more potent) was 0.918.

As for ATATTTGCAAAGCCAGTCGTTG, the sensor-assay potency score (higher = more potent) was -0.866.

The next experiment concerns the target HIC1. The description is as above. Conditions: shRNA.
Consider TGAGGTTGCGTTGCTGTGCGAA, for which the sensor-assay potency score (higher = more potent) was -0.814.

TTGTAGTCGTCGCCGTCGCCGC: the sensor-assay potency score (higher = more potent) is -1.19.

For the sequence TTCAGCTGCTCAGAGCTGGGGA, the sensor-assay potency score (higher = more potent) was -0.306.

Sequence TTCTTGGACAGGTCCAGGCCAC registered a sensor-assay potency score (higher = more potent) of -0.94.

TTGCGTTGCTGTGCGAACTTGC registered a sensor-assay potency score (higher = more potent) of -0.297.

TACAGCTCGGCGCAGTGCGTGT: the sensor-assay potency score (higher = more potent) was -1.35.

Sequence TGCTCTTGTAGTCGTCGCCGTC yielded a sensor-assay potency score (higher = more potent) of -0.864.

Take TTGTCGCACGACGCGCAGCGGT: the sensor-assay potency score (higher = more potent) was -1.62.

As to TTGTAGCTCTTGTCGCACGACG, the sensor-assay potency score (higher = more potent) is -1.22.

On to TAGTCGTCGCCGTCGCCGCCCG, for which the sensor-assay potency score (higher = more potent) is -0.822.

Sequence ATCGTGTCCAGCATCGTCTGCC had a sensor-assay potency score (higher = more potent) of -0.128.
